Shown are actives, neighbours in structure and some others; about 3.5% of the full set was active somewhere.
TEAD-YAP inh – TEAD-YAP interaction inhibition, primary screen, TEAD-YAP interaction inhibitor project, luminescence, HEK-TIYL cells. 640,000 tested, 1.4% active. inhibition, % at 9.12 µM. AID 1259422, 2018. TEAD-Gal4/YAP UAS-luciferase luminescence; in the data active = inhibition above about 32%;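 also: 0% = median of test compound wells and 100% = reference inhibitor wells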
FBW7 activator – FBW7 E3 ligase activators, primary screen, biochemical, AlphaScreen, human; F-box/WD repeat-containing protein 7 (Homo sapiens), Q969H0; AlphaScreen FBW7–phospho-cyclin E peptide binding, activator screen; normalized activity (activation), % at 26.1 µM; 650,000 tested, 0.13% active; AID 1259310, 2017; in the data active = normalized activity above about 1.9%;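 also: purified mutant Fbw7 with reduced substrate affinity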
MITF inh – MITF inhibitors, primary screen, biochemical, AlphaScreen, human | AID 1259374, 2018 | AlphaScreen MITF homodimerization, bead proximity signal | inhibition, % at 2.6 µM | 650,000 tested, 0.91% active | Microphthalmia-associated transcription factor (Homo sapiens), O75030; in the data active = inhibition above about 50%;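 also: 0% = vehicle wells with protein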
Target sequence (O75030 whole entry, looked up): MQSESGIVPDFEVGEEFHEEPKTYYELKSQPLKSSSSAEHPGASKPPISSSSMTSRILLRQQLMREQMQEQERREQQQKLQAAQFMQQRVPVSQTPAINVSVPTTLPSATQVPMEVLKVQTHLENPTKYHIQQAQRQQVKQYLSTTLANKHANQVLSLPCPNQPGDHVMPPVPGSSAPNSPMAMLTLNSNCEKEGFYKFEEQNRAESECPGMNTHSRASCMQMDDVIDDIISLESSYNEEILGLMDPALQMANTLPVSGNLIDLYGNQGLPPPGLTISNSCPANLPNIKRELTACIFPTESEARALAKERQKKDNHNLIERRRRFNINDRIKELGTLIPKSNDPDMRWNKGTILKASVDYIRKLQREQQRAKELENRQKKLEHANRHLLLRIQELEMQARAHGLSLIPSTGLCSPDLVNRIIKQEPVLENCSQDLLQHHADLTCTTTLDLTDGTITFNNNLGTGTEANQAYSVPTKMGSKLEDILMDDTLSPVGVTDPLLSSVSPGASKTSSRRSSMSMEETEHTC
GPR151 activ – activators of human GPR151, primary screen, cell-based, PathHunter beta-arrestin, luminescence | PathHunter beta-arrestin GPR151 cells | activation, % at 11.2 µM | 650,000 tested, 1% active | AID 1508602, 2020; in the data active = activation above about 4.9%;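 also: 0% = median of compound wells and 100% = cells with positive control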
MITF inh conf – MITF inhibitors, retest of hits, confirmation, biochemical, AlphaScreen, triplicate; shares compounds with MITF inh; AlphaScreen MITF homodimerization, biotin/His-MITF beads; inhibition, % at 2.6 µM; 4,700 tested, 16% active; AID 1259372, 2018;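 active = inhibition above a cutoff derived from the DMSO control wells, cut at about 28% in these data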;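 also: 0% = MITF dimer wells with DMSO only; inhibitors lower the bead chemiluminescence by keeping MITF from dimerizing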
AlphaScreen DR – AlphaScreen optical interference compounds, dose response, counter-screen, biochemical, HTS; shares compounds with MITF inh; AlphaScreen optical interference counterscreen, cell-free; IC50, µM; 480 tested, 6% active; AID 1259373, 2018; call rule not given here
AlphaScreen intf2 – AlphaScreen optical interference compounds, counter-screen for MITF inhibitor project, biochemical, triplicate. 4,700 tested, 7.6% active. LysRS AlphaScreen counterscreen, signal interference. inhibition, % at 2.6 µM. AID 1259376, 2018. shares compounds with MITF inh;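 active = inhibition above a cutoff derived from the DMSO control wells, cut at about 30% in these data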
* = called active by the depositor; . = no result given.

SMILES	TEAD-YAP inh	FBW7 activator	MITF inh	GPR151 activ	MITF inh conf	AlphaScreen intf2	others
O=C(O)c1cc(S(=O)(=O)Nc2ccncc2)ccc1O	3.5	-0.1	66.3*	1.2	42.6*	8.9	AlphaScreen DR=>7.05
COc1cc(CNC2CCCc3ccccc32)cc(OC)c1O (stereo unspecified)	18.1	0.1	57.2*	0.2	8.3	17.7
COc1ccc(CN(C)CCc2ccccn2)c(OC)c1	2.2	0.1	77.0*	-1.4	4.3	3.4
Cc1cccc(C(=O)Nc2ccc(Br)cc2)c1	-55.6	-0.1	-0.6	-1.2	.	.
C=CCN1C(=O)C(O)=C(C(C)=O)C1c1ccccc1 (stereo unspecified)	4.4	0.3	15.6	1.8	.	.
O=C1CCC(CCNCCOc2ccc(F)cc2)N1Cc1cccc(Cl)c1 (stereo unspecified)	-2.8	-0.1	70.9*	-0.5	0.6	3.0
CCOC(=O)c1cc(C)sc1NC(=O)c1cc(-c2ccc(CC(C)C)cc2)nc2ccccc12	2.9	-0.2	0.2	0.2	.	.
COC(=O)c1ccc(NC(=O)C(C)NS(=O)(=O)c2cc(Cl)ccc2Cl)cc1 (stereo unspecified)	2.9	0.1	6.1	-1.1	.	.
CN(C)CCCNC(=O)c1cccc(CN(C(=O)c2nc3ccc(-c4cn[nH]c4)cc3s2)C2CC2)c1	-3.2	0.9	60.1*	-0.7	50.1*	14.4	AlphaScreen DR=>6.48
CC(=O)c1ccc(NC(=O)C(C)OC(=O)CNC(=O)c2ccccc2)cc1 (stereo unspecified)	2.2	0.0	-2.6	0.1	.	.
COc1ccc(NC(=O)c2nn3c(C(F)(F)F)cc(-c4ccccc4)nc3c2Cl)c(OC)c1	0.2	-0.2	-9.4	-0.6	.	.
Cc1cc(C(N)=O)c(C)n1CCCn1ccnc1	1.6	-0.8	76.2*	-0.3	14.9	21.6
COc1ccc(CN2CCN(CC3CC4C=CC3C4)CC2)c(OC)c1OC (stereo unspecified)	1.6	-0.1	70.5*	-0.5	-3.9	-6.8
O=C(Cn1ncc2ccccc21)Nc1ccccc1Br	-4.2	0.6	15.7	-2.5	.	.
C=CCNC(=O)N1CCN(Cc2nc3ccccc3n2Cc2ccccc2)CC1	-12.7	-0.4	78.5*	1.8	-4.4	13.5
O=C(CCc1nnc(C2CCCCC2)o1)N1CCCC(CN2CCOCC2)C1 (stereo unspecified)	2.1	-0.1	13.2	0.7	.	.
OC(CNCc1ccccn1)c1ccccc1 (stereo unspecified)	-9.1	-0.8	54.0*	-0.3	7.4	43.4*
O=C1CC(=O)N(Cc2ccco2)C(=S)N1	-4.8	-1.0	70.2*	0.4	-10.8	61.6*
CC(=O)c1ccc(-c2ccc(/C=C/[N+](=O)[O-])o2)cc1	-11.9	-0.1	69.1*	0.1	55.6*	31.4*
Cc1[nH]c(=O)[nH]c(=O)c1S(=O)(=O)Nc1cccc(C(=O)O)c1	2.7	0.8	23.6	0.2	.	.
C=CCN=C(CC)C1=C(O)CC(C)(C)CC1=O	-3.2	0.0	1.0	-0.6	.	.
Cn1c(=O)cc(N2CCCC2)n(Cc2cccc(C(F)(F)F)c2)c1=O	5.5	0.0	67.9*	0.8	12.1	18.0
COc1ccc(CN2CCN(Cc3ccc4c(c3)OCO4)CC2)cc1OC	-1.3	-0.1	81.6*	0.0	10.9	9.2
CCOC(=O)c1sc(NC(=O)C(CC(C)C)N2C(=O)c3ccccc3C2=O)c(C(=O)OCC)c1C (stereo unspecified)	0.1	-0.1	-2.5	0.8	.	.
O=C(O)c1ccccc1-c1ccc(/C=C/[N+](=O)[O-])o1	1.7	-1.1	80.6*	0.5	73.4*	-7.2	AlphaScreen DR=>6.48
SMILES	TEAD-YAP inh	FBW7 activator	MITF inh	GPR151 activ	MITF inh conf	AlphaScreen intf2	others
CN1CCN(CC(=O)Nc2ccccc2N2CCCCCC2)CC1	-4.5	-0.2	62.0*	1.9	7.7	15.9
Cc1ccc2c(c1)C(=O)CC(c1ccc3c(c1)OCCO3)O2 (stereo unspecified)	-50.4	0.0	-1.0	0.7	.	.
Cn1c(=O)c2cc(C(=O)NC3CCCCC3)sc2c2ccccc21	-9.4	0.3	9.1	1.8	.	.
CC(C)NC(=O)C1CCN(Cc2cccc(OCc3ccccc3)c2)CC1	4.6	0.6	57.0*	-0.2	-10.2	-6.5
Cc1ccc(S(=O)(=O)N2CCOCC2)cc1C(=O)OCC(=O)c1cc2ccccc2o1	-8.2	0.1	0.2	-0.5	.	.
Cc1ccc(Cn2c(-c3nonc3N)nc3ccccc32)cc1	-8.6	-0.1	-3.6	0.0	.	.
CCOC(=O)CC(NS(=O)(=O)c1ccc(OCC)cc1)c1ccc(C)cc1 (stereo unspecified)	11.3	0.0	-10.8	0.3	.	.
CCc1ccc(CN2CCN(Cc3cc(OC)c(O)c(OC)c3)CC2)cc1	-4.7	0.0	65.8*	-0.9	50.7*	7.1	AlphaScreen DR=>5.79
CC(=O)c1ccc(-c2cc(-c3ccc(C(C)=O)cc3)cc(-c3ccc(C(C)=O)cc3)c2)cc1	9.1	0.0	6.4	0.9	.	.
CCC12c3ccccc3C(c3ccccc31)C1C(=O)NC(=O)C12 (stereo unspecified)	-0.7	-0.2	71.0*	2.6	63.1*	-30.6	AlphaScreen DR=>6.48
Cc1ccccc1C(=O)Nc1ccc2c(c1)C(=O)NCCO2	-4.1	0.1	50.9*	0.3	-5.2	-5.3
COc1cc(C)ccc1OCCOCCN1CC(C)OC(C)C1 (stereo unspecified)	4.1	-0.2	56.5*	1.1	3.9	16.4
CCOC(=O)C(=O)Nc1nc(-c2ccc(CCCl)cc2)c(C)s1	-7.0	0.1	2.6	2.9	.	.
Cc1cc(Cl)c(OCCOCCN2CCNCC2)c(Cl)c1	2.5	-0.1	90.0*	2.7	18.1	11.1
CCCNc1nc(Nc2ccccc2)c2cnn(C)c2n1	1.7	-0.1	112.3*	-0.5	17.2	11.5
CCC(=O)Nc1nc2c(Cl)ccc(Cl)c2s1	-5.2	-0.3	-8.2	3.0	.	.
COc1cc(/C=N\NC(=O)CN2CCN(C)CC2)cc2c1OCO2	-6.0	-0.1	50.7*	-0.3	25.8	0.4
CC(=O)Nc1ccc(N2CCCCC2)c(C(=O)Nc2cccc(C)c2)c1	3.7	0.2	11.9	-0.5	.	.
C1=CC2CC1CC2CN1CCN(Cc2ccccn2)CC1 (stereo unspecified)	-3.5	-0.1	73.7*	-1.0	13.2	23.1
CCOc1cc(CN2CCN(Cc3ccncc3)CC2)ccc1OC	-2.8	-0.2	73.3*	1.4	7.0	13.8
Cc1ccc(Cn2nnc3c(=O)[nH]c(C4CCCN(C(=O)C(C)(C)C)C4)nc32)cc1 (stereo unspecified)	3.1	0.1	66.8*	-1.1	1.2	9.1

Source: PubChem
